From PubChem BioAssay (NCI) come the findings set out here.

Some test systems named below: SR leukemia; RPMI-8226 leukemia; OVCAR-8 ovarian; OVCAR-5 ovarian; OVCAR-4 ovarian; SK-OV-3 ovarian; IGROV1 ovarian; OVCAR-3 ovarian; HS 578T breast; NCI/ADR-RES ovarian; T-47D breast; BT-549 breast; MDA-MB-435 melanoma; SW-620 colon; MCF7 breast; HCT-116 colon; HCC-2998 colon; KM12 colon.
Assay in all cases: NCI-60 one-dose screen, 48 h (100 = growth as untreated, 0 = no growth, -100 = all killed)
Holding throughout (conditions): 10 µM unless noted

The panel holds about 83,000 compounds, 20% with a hit somewhere; the sample as a whole holds those more often.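 48-hour exposure, single concentration, 96-well plates; percent growth endpoint where 0 means no net growth. Active: below 10.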 Values without a mark were called inactive. Calls of active or inactive are those of the source.

`CC(=O)OC[C@]12CC[C@@H](C(=O)CBr)[C@@H]1[C@H]1CC[C@@H]3[C@@]4(C)CC[C@H](OC(C)=O)C(C)(C)[C@@H]4CC[C@@]3(C)[C@]1(C)CC2`: the growth with SR leukemia is 4.82% (active); with RPMI-8226 leukemia, 91.4%; with OVCAR-8 ovarian, 81.9%; in the experiment on OVCAR-5 ovarian, 102%; in the experiment on OVCAR-4 ovarian, 94%; in the experiment on SK-OV-3 ovarian it was 90%. The growth with IGROV1 ovarian is -1.69% (active); in the experiment on OVCAR-3 ovarian, 101%; with HS 578T breast, 101%; in the experiment with NCI/ADR-RES ovarian it was 110%; in the experiment on T-47D breast, 85.3%; in the experiment on BT-549 breast, 84%. Also, the growth with MDA-MB-435 melanoma is 93.3%; in the experiment with SW-620 colon, 100%; in the experiment with MCF7 breast, 89%; with HCT-116 colon, 88.2%; in the experiment on HCC-2998 colon, 111%; with KM12 colon, 97.7%.

In the case of `CCCCCN1C=C/C(=C\C(=O)N(C)c2ccccc2Br)c2ccccc21`, the growth was 74.3% with SR leukemia; 73.6% in the experiment on RPMI-8226 leukemia; 88.7% in the experiment with OVCAR-8 ovarian; 96% in the experiment with OVCAR-5 ovarian; 83.5% with OVCAR-4 ovarian; 94% in the experiment with SK-OV-3 ovarian. For the same compound, the growth in the experiment on IGROV1 ovarian is 98.5%; in the experiment on OVCAR-3 ovarian, 97.4%; in the experiment on HS 578T breast, 96.8%; with NCI/ADR-RES ovarian, 100%; in the experiment with T-47D breast, 77.3%; in the experiment with BT-549 breast it was 116%. Also, the growth was 99.4% in the experiment with MDA-MB-435 melanoma; 97% in the experiment on SW-620 colon; 94.3% in the experiment on MCF7 breast; 87.2% in the experiment with HCT-116 colon; 102% in the experiment with HCC-2998 colon; 98.4% in the experiment on KM12 colon.

As to `CCOC(=O)Oc1c(OC)cc(C(=O)c2ccc(OC)c(OC(=O)CCl)c2OC)cc1OC`, the growth in the experiment on SR leukemia was 29.4%; in the experiment with RPMI-8226 leukemia, 18.4%; with OVCAR-8 ovarian, 25.5%; in the experiment with OVCAR-5 ovarian, 77%; in the experiment with OVCAR-4 ovarian it was 79.8%; in the experiment on SK-OV-3 ovarian, 19.7%. Also, the growth in the experiment on IGROV1 ovarian is 40.4%; in the experiment with OVCAR-3 ovarian, -18.4% (active); in the experiment with HS 578T breast, 15.2%; in the experiment with NCI/ADR-RES ovarian, -5.85% (active); in the experiment with T-47D breast, 36.2%; in the experiment on BT-549 breast, 42.4%. The growth with MDA-MB-435 melanoma was -35.9% (active); in the experiment on SW-620 colon, 21.9%; in the experiment on MCF7 breast, 16.6%; with HCT-116 colon, 11.4%; with HCC-2998 colon, 43.3%; with KM12 colon it was 21.9%.

As to `COc1ccc(C(=O)c2cc(OC)c(OC)c(OC)c2)cc1O`, the growth with SR leukemia was 7.02% (active); with RPMI-8226 leukemia, 12.7%; with OVCAR-8 ovarian it was 14.1%; in the experiment on OVCAR-5 ovarian, 31.8%; in the experiment with OVCAR-4 ovarian, 30.6%; with SK-OV-3 ovarian, 37.2%. Further, the growth with IGROV1 ovarian was 16.2%; in the experiment with OVCAR-3 ovarian, -6.73% (active); with HS 578T breast, 28.8%; in the experiment with NCI/ADR-RES ovarian, -32.3% (active); in the experiment on T-47D breast, 54.7%; in the experiment on BT-549 breast it was 12%. Also, the growth is -41.1% (active) in the experiment on MDA-MB-435 melanoma; 22.3% in the experiment with SW-620 colon; 6.25% (active) in the experiment with MCF7 breast; 4.24% (active) with HCT-116 colon; 12.4% with HCC-2998 colon; 9.38% (active) in the experiment with KM12 colon.

Turning to `Nc1n[nH]c2cccc(C#Cc3cccc(C(=O)Nc4cccc(C(F)(F)F)c4)c3)c12`, the growth in the experiment on SR leukemia was 72%; in the experiment on RPMI-8226 leukemia, 58.9%; with OVCAR-8 ovarian, 76.3%; in the experiment with OVCAR-5 ovarian, 57.6%; with OVCAR-4 ovarian, 66.2%; in the experiment on SK-OV-3 ovarian, 59.6%. The growth with IGROV1 ovarian is 30.3%; in the experiment with OVCAR-3 ovarian, 73.8%; with HS 578T breast, 40.5%; with NCI/ADR-RES ovarian it was 80.6%; in the experiment with T-47D breast it was 46.9%; with BT-549 breast, 84.9%. The growth in the experiment with MDA-MB-435 melanoma is 52.5%; in the experiment on SW-620 colon it was 55.9%; with MCF7 breast it was 71.6%; in the experiment with HCT-116 colon it was 27.5%; with HCC-2998 colon, 62%; with KM12 colon it was 46.7%.

`C#CCNC(=O)[C@H](Cc1ccccc1)NC(=O)[C@]12CC[C@@H](C(=C)C)[C@@H]1[C@H]1CC[C@@H]3[C@@]4(C)CCC(=O)C(C)(C)[C@@H]4CC[C@@]3(C)[C@]1(C)CC2`: the growth was 42% in the experiment on SR leukemia; 38% in the experiment with RPMI-8226 leukemia; 86.8% in the experiment with OVCAR-8 ovarian; 87.1% in the experiment with OVCAR-5 ovarian; 81.6% in the experiment on OVCAR-4 ovarian; 84.7% in the experiment with SK-OV-3 ovarian. Also, the growth in the experiment on IGROV1 ovarian is 89.1%; in the experiment on OVCAR-3 ovarian, 62.9%; with HS 578T breast, 85.1%; with NCI/ADR-RES ovarian, 79.8%; with T-47D breast it was 49.8%; with BT-549 breast, 104%. In addition, the growth in the experiment on MDA-MB-435 melanoma is 85%; in the experiment on SW-620 colon, 64.8%; in the experiment on MCF7 breast, 56%; in the experiment on HCT-116 colon, 35.3%; with HCC-2998 colon, 80.8%; with KM12 colon it was 61.5%.

For `COc1cc(-c2csc(NC(=O)c3cc(F)cc(C(F)(F)F)c3)n2)cc(OC)c1OC`, the growth with SR leukemia is 16.1%; with RPMI-8226 leukemia it was -4.32% (active); with OVCAR-8 ovarian it was 37.7%; in the experiment with OVCAR-5 ovarian, 82.7%; with OVCAR-4 ovarian it was 58.7%; with SK-OV-3 ovarian, 54.3%. In addition, the growth is 43.8% in the experiment with IGROV1 ovarian; 12.2% in the experiment on OVCAR-3 ovarian; 20% in the experiment on HS 578T breast; 49.8% with NCI/ADR-RES ovarian; 19.3% in the experiment with T-47D breast; 41.2% in the experiment on BT-549 breast. Moreover, the growth with MDA-MB-435 melanoma is -16.2% (active); in the experiment with SW-620 colon it was 32.4%; with MCF7 breast, 20.9%; in the experiment with HCT-116 colon it was 16.5%; in the experiment with HCC-2998 colon it was 72.2%; with KM12 colon it was 26.6%.

Regarding `NCCCCCCNc1cc(-c2cccc(OC(F)(F)F)c2)nc2ccc(N3CCCC3)cc12`, the growth in the experiment with SR leukemia was -24.7% (active); in the experiment on RPMI-8226 leukemia, -37.8% (active); in the experiment with OVCAR-8 ovarian, 2.63% (active); with OVCAR-5 ovarian it was 12.6%; in the experiment on OVCAR-4 ovarian, -39.8% (active); with SK-OV-3 ovarian it was 93.6%. The growth is -55.6% (active) in the experiment on IGROV1 ovarian; -82.4% (active) in the experiment on OVCAR-3 ovarian; -54% (active) in the experiment with HS 578T breast; 5.01% (active) with NCI/ADR-RES ovarian; -15.4% (active) with T-47D breast; 55.7% with BT-549 breast. Further, the growth was -99.8% (active) in the experiment with MDA-MB-435 melanoma; -86.3% (active) in the experiment with SW-620 colon; -72.6% (active) with MCF7 breast; -63.3% (active) in the experiment on HCT-116 colon; -66.5% (active) with HCC-2998 colon; -82.7% (active) in the experiment on KM12 colon.
